From PubChem BioAssay (EPA / NIEHS)
Several values for one entry are separate records, joined by “and”; a condition that tells them apart may be missing. Identical values can stand only once. Records with an inconclusive call do not appear. The source holds several records for some structures; these can differ, active in one and inactive in another. Activity calls are given as the source filed them. Rule for the calls, unless noted: active = hit-call score of the fitted dose curve at least 0.9, where 1 is the maximum; inactive = score below 0.9.

Columns and labels:
[1] = biological target: human RAR-related Orphan Receptor beta (RORb), RORB (gene 6096) (UniProt Q92753); experiment: ATG_RORb_TRANS: Attagene TRANS-FACTORIAL HepG2 Assay for human RAR-related Orphan Receptor beta (RORb) (AID 2283010; active = hit-call score of the fitted dose curve at least 0.9, where 1 is the maximum)
In short: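 HepG2 cells transiently transfected with GAL4-UAS reporter units expressing chimeric NR-Gal4 protein; reporter mRNA measured 24 h after dosing by RT-PCR, 6-FAM labelling and capillary electrophoresis. Gain-of-signal fitted relative to DMSO baseline.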

[2] = biological target: Retinoic acid receptor RXR-alpha (Homo sapiens) (UniProt P19793); experiment: ATG_RXRa_TRANS: Attagene TRANS-FACTORIAL HepG2 Assay for human Retinoid X Receptor alpha (RXRa) (AID 2283012; active = hit-call score of the fitted dose curve at least 0.9, where 1 is the maximum)
In short: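 HepG2 cells transiently transfected with GAL4-UAS reporter units and chimeric RXRa-Gal4 protein, treated 24 h. Reporter mRNA measured by RT-PCR, fluorescent labelling, HpaI digestion and capillary electrophoresis. Induction fitted against DMSO.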

[3] = biological target: human Thyroid Receptor alpha (THRa1), THRA (gene 7067) (UniProt P10827); experiment: ATG_THRa1_TRANS: Attagene TRANS-FACTORIAL HepG2 Assay for human Thyroid Receptor alpha (THRa1) (AID 2283014; active = hit-call score of the fitted dose curve at least 0.9, where 1 is the maximum)
In short: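 HepG2 cells transiently transfected with multiplexed GAL4-UAS reporter units for exogenous chimeric THRa1-Gal4; reporter mRNA measured 24 h after dosing by RT-PCR, 6-FAM labelling, HpaI digestion and capillary electrophoresis. Gain-of-signal fitted versus DMSO baseline.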

[4] = read-out: E-selectin (Homo sapiens) (UniProt P16581); experiment: BSK_3C_Eselectin: BioMAP Diversity Plus: 3C Assay for Eselectin Biomarker Activity (AID 2283015); details: primary human endothelial cells (HUVEC); actives raise or lower the signal
In short: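 Primary human umbilical vein endothelial cells (3C system) were dosed with chemical and cell-surface E-selectin measured by ELISA 24 h later. Bidirectional curve fitting used DMSO as negative control and baseline.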

[5] = read-out: Interleukin-1 alpha (IL1a), IL1A (gene 3552); experiment: BSK_BE3C_IL1a: BioMAP Diversity Plus: BE3C Assay for Interleukin-1 alpha (IL1a) Biomarker Activity (AID 2283016); details: primary human bronchial epithelial cells; actives raise or lower the signal
In short: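 Human primary bronchial epithelial cells, 24 h chemical exposure; IL-1a quantified by ELISA, fitted bidirectionally against DMSO. Cytotoxicity assessed in parallel by SRB total-protein staining at the time of measurement.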

[6] = read-out: Monocyte Chemoattractant Protein-1 (MCP1), CCL2 (gene 6347); experiment: BSK_3C_MCP1: BioMAP Diversity Plus: 3C Assay for Monocyte Chemoattractant Protein-1 (MCP1) Biomarker Activity (AID 2283017); details: primary human endothelial cells (HUVEC); actives raise or lower the signal
In short: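 Primary human umbilical vein endothelial cells (3C system) were exposed to test chemical for 24 h, after which MCP-1 was quantified by ELISA. Activity was fitted bidirectionally against DMSO as negative control and baseline.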

[7] = read-out: Monocyte Chemoattractant Protein-1 (MCP1), CCL2 (gene 6347); experiment: BSK_4H_MCP1: BioMAP Diversity Plus: 4H Assay for Monocyte Chemoattractant Protein-1 (MCP1) Biomarker Activity (AID 2283018); details: primary human endothelial cells (HUVEC); actives raise or lower the signal
In short: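 Human umbilical vein endothelial cells (4H system) exposed to chemicals for 24 h in 96-well format. MCP-1 measured by ELISA; bidirectional fitting against DMSO, with SRB total-protein staining in parallel cultures for cytotoxicity.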

[8] = read-out: Human Leukocyte Antigen - DR isotype (HLADR), HLA-DRA (gene 3122); experiment: BSK_3C_HLADR: BioMAP Diversity Plus: 3C Assay for Human Leukocyte Antigen - DR isotype (HLADR) Biomarker Activity (AID 2283019); details: primary human endothelial cells (HUVEC); actives raise or lower the signal
In short: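 Primary human umbilical vein endothelial cells (3C system) were dosed with compound and cell-surface HLA-DR was quantified by ELISA at 24 h. Activity was fitted bidirectionally against DMSO as negative control and baseline.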

[9] = read-out: Interleukin-8 (IL8), CXCL8 (gene 3576); experiment: BSK_3C_IL8: BioMAP Diversity Plus: 3C Assay for Interleukin-8 (IL8) Biomarker Activity (AID 2283020); details: primary human endothelial cells (HUVEC); actives raise or lower the signal
In short: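 Primary human umbilical vein endothelial cells were dosed for 24 h. IL-8 was quantified by ELISA and fitted bidirectionally against DMSO. Cytotoxicity was assessed in parallel cultures by SRB staining at 560 nm.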

[10] = read-out: Monokine induced gamma interferon (MIG), CXCL9 (gene 4283); experiment: BSK_3C_MIG: BioMAP Diversity Plus: 3C Assay for Monokine induced gamma interferon (MIG) Biomarker Activity (AID 2283021); details: primary human endothelial cells (HUVEC); actives raise or lower the signal;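 for AC50: MIG protein level measured by immunoassay in the treated endothelial cultures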
In short: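 HUVEC primary endothelial cultures dosed with chemical; MIG quantified by ELISA at 24 h. Data fitted bidirectionally against DMSO control, with parallel SRB total-protein staining for cytotoxicity.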

[11] = biological target: human Vitamin D Receptor (VDR), VDR (gene 7421) (UniProt P11473); experiment: ATG_VDR_TRANS: Attagene TRANS-FACTORIAL HepG2 Assay for human Vitamin D Receptor (VDR) (AID 2283022; active = hit-call score of the fitted dose curve at least 0.9, where 1 is the maximum)
In short: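 HepG2 cells were transiently transfected with multiple GAL4-UAS reporter units, so signal reflects exogenous chimeric receptor-Gal4 activity. After 24 h compound exposure, reporter mRNA was measured by RT-PCR, fluorescent labelling and capillary electrophoresis, fitted for gain of signal versus DMSO.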

[12] = BSK_3C_SRB: Viability Assessment in the BioMAP Diversity Plus: 3C Assay (AID 2283023); details: primary human endothelial cells (HUVEC);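 note: fitted both ways against DMSO so a hit may be signal rise or drop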
In short: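 Primary human umbilical vein endothelial cells in the 3C system were read 24 h after compound dosing. Total protein was stained with 0.1% sulforhodamine B after 10% TCA fixation and read at 560 nm, with bidirectional fitting against DMSO as baseline.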

[13] = read-out: Matrix Metallopeptidase 1 (MMP1), MMP1 (gene 4312); experiment: BSK_BE3C_MMP1: BioMAP Diversity Plus: BE3C Assay for Matrix Metallopeptidase 1 (MMP1) Biomarker Activity (AID 2283024); details: primary human bronchial epithelial cells; actives raise or lower the signal
In short: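 Human primary bronchial epithelial cells (BE3C system) dosed for 24 h; MMP-1 quantified by ELISA. Bidirectional fit against DMSO; cytotoxicity tracked in parallel cultures by SRB total-protein staining.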

[14] = read-out: Pselectin, SELP (gene 6403); experiment: BSK_4H_Pselectin: BioMAP Diversity Plus: 4H Assay for Pselectin Biomarker Activity (AID 2283026); details: primary human endothelial cells (HUVEC); actives raise or lower the signal
In short: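 Primary human umbilical vein endothelial cells were treated 24 h, and cell-surface P-selectin was then quantified by ELISA. Bidirectional fit versus DMSO; cytotoxicity checked in parallel cultures by SRB total-protein staining.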

[15] = BSK_4H_SRB: Viability Assessment in the BioMAP Diversity Plus: 4H Assay (AID 2283027); details: primary human endothelial cells (HUVEC);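 note: cells exposed to compound for 24 h before staining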;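 for AC50: curves fitted both ways versus DMSO so AC50 may be loss or gain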
In short: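 Human umbilical vein endothelial cells were dosed with chemical and, after 24 h, fixed with 10% TCA, stained with 0.1% sulforhodamine B, and read at 560 nm to give total protein as a cytotoxicity measure. Bidirectional fitting relative to DMSO control.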

[16] = BSK_BE3C_SRB: Viability Assessment in the BioMAP Diversity Plus: BE3C Assay (AID 2283028); details: primary human bronchial epithelial cells;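 for AC50: fitted both ways so AC50 may mark signal gain or loss versus DMSO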
In short: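 Human primary bronchial epithelial cells were exposed to test chemicals for 24 h. Total protein in parallel cultures was then measured by staining with 0.1% sulforhodamine B after 10% TCA fixation, with absorbance read at 560 nm. Activity was fitted bidirectionally against DMSO.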

[17] = read-out: Thrombomodulin, THBD (gene 7056); experiment: BSK_3C_Thrombomodulin: BioMAP Diversity Plus: 3C Assay for Thrombomodulin Biomarker Activity (AID 2283029); details: primary human endothelial cells (HUVEC); actives raise or lower the signal
In short: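 Human umbilical vein endothelial cells were exposed to chemicals for 24 h; cell-surface thrombomodulin quantified by ELISA, with bidirectional fitting against DMSO baseline.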

[18] = biological target: human RAR-related Orphan Receptor gamma (RORg), RORC (gene 6097) (UniProt P51449); experiment: ATG_RORg_TRANS: Attagene TRANS-FACTORIAL HepG2 Assay for human RAR-related Orphan Receptor gamma (RORg) (AID 2283011; active = hit-call score of the fitted dose curve at least 0.9, where 1 is the maximum)
In short: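 Readout: reporter transcript induction (RT-PCR, fluorescent primer extension, capillary electrophoresis) after 24 h compound exposure of transiently transfected HepG2 cells carrying a RORg-Gal4 chimera and GAL4-UAS reporters; DMSO served as baseline, with increasing signal fitted.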

[19] = BSK_3C_Vis: BioMAP Diversity Plus: 3C Assay for Morphology Visualization (AID 2283025); details: primary human endothelial cells (HUVEC);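 note: fitted both ways so gain or loss versus DMSO counts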
In short: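 Human umbilical vein endothelial cell morphology was inspected by light microscopy 24 h after chemical dosing; scored bidirectionally relative to DMSO.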

[20] = biological target: human Retinoid X Receptor beta (RXRb), RXRB (gene 6257) (UniProt P28702); experiment: ATG_RXRb_TRANS: Attagene TRANS-FACTORIAL HepG2 Assay for human Retinoid X Receptor beta (RXRb) (AID 2283013; active = hit-call score of the fitted dose curve at least 0.9, where 1 is the maximum)
In short: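 HepG2 cells were transiently transfected with multiplexed GAL4-UAS reporters and a chimeric RXRb-Gal4 construct, then exposed for 24 h. Reporter mRNA was quantified by RT-PCR, FAM labeling, HpaI digestion and capillary electrophoresis; gain of signal was scored against DMSO.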

Measured: AC50

Sequence of human Retinoid X Receptor beta (RXRb), RXRB (gene 6257) (P28702 whole entry, looked up, the tested form may be a part): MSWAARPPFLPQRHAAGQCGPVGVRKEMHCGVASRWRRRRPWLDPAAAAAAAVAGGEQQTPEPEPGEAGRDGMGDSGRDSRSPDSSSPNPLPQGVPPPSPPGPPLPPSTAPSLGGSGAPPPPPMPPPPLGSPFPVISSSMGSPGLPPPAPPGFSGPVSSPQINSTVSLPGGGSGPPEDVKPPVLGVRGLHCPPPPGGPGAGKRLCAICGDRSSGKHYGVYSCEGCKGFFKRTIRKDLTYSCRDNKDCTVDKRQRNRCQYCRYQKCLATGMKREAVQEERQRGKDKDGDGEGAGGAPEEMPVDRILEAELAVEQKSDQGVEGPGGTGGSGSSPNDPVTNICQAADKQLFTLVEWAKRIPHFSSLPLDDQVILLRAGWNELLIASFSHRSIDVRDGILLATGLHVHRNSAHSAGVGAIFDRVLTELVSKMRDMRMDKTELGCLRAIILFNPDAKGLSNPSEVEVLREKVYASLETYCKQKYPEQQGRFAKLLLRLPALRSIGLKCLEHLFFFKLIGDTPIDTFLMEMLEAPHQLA
Sequence of human Thyroid Receptor alpha (THRa1), THRA (gene 7067) (P10827 whole entry, looked up, the tested form may be a part): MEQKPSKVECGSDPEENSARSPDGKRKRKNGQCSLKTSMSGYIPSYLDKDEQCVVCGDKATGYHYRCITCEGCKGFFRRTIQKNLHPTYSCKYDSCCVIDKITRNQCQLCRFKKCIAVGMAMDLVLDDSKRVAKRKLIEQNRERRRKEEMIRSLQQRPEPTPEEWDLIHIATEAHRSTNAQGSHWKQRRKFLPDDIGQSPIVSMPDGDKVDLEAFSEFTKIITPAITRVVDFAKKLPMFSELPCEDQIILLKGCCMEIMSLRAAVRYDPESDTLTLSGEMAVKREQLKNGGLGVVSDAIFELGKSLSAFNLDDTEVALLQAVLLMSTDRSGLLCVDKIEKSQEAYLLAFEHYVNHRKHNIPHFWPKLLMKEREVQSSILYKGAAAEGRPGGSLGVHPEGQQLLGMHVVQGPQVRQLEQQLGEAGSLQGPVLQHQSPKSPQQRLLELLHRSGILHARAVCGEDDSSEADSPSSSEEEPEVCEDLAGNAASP
Sequence of Retinoic acid receptor RXR-alpha (Homo sapiens) (P19793 whole entry, looked up, the tested form may be a part): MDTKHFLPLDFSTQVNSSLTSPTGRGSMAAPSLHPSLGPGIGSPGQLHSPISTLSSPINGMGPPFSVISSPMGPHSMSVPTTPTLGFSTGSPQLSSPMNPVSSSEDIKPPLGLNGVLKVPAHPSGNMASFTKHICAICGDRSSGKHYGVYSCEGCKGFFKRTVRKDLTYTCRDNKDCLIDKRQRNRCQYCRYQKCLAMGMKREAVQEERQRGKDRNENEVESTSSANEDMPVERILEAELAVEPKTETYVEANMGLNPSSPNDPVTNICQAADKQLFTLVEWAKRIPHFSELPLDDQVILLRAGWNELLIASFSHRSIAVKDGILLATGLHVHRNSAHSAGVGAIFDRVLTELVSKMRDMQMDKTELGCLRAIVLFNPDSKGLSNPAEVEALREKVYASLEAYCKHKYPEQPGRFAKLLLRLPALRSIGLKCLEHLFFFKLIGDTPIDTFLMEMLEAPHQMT
Sequence of E-selectin (Homo sapiens) (P16581 whole entry, looked up): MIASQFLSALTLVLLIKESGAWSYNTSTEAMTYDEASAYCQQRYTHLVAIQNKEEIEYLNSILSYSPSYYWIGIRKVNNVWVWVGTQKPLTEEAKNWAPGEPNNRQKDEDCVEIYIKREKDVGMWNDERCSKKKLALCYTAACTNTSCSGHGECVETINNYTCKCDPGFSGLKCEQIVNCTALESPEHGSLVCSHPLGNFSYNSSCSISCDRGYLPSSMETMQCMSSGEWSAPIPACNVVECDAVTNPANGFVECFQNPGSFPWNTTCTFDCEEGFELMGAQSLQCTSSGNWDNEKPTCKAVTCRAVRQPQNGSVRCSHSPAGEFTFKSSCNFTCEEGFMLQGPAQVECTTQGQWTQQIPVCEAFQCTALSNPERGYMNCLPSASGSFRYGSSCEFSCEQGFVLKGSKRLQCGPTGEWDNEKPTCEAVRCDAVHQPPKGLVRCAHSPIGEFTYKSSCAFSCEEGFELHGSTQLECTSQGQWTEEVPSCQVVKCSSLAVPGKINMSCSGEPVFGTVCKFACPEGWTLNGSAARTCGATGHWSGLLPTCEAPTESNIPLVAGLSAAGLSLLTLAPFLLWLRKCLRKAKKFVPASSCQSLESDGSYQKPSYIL
Sequence of human Vitamin D Receptor (VDR), VDR (gene 7421) (P11473 whole entry, looked up, the tested form may be a part): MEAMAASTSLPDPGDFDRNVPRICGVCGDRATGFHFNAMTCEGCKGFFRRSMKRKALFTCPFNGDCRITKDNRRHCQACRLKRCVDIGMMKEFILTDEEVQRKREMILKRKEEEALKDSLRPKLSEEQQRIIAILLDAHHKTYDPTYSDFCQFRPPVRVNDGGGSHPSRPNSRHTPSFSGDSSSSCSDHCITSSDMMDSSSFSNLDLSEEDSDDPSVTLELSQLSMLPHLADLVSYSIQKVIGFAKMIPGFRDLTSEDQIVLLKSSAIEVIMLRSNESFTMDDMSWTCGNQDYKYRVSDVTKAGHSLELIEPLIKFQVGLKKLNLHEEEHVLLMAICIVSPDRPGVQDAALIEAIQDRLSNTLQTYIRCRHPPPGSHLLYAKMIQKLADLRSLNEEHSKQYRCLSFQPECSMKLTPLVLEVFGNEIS
Sequence of human RAR-related Orphan Receptor gamma (RORg), RORC (gene 6097) (P51449 whole entry, looked up, the tested form may be a part): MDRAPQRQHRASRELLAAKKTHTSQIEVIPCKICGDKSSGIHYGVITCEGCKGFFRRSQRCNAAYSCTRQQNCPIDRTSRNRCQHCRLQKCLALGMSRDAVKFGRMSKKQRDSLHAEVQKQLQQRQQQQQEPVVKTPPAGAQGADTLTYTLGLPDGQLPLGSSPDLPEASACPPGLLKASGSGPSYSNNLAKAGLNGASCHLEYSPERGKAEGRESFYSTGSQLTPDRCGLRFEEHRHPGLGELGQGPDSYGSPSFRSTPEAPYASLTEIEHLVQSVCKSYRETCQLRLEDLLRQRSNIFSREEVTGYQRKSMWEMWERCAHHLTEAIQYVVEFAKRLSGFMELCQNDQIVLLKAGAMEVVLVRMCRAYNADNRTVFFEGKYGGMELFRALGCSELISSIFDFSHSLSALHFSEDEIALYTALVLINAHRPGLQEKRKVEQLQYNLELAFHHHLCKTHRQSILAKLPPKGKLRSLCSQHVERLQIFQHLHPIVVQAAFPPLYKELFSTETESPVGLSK
Sequence of human RAR-related Orphan Receptor beta (RORb), RORB (gene 6096) (Q92753 whole entry, looked up, the tested form may be a part): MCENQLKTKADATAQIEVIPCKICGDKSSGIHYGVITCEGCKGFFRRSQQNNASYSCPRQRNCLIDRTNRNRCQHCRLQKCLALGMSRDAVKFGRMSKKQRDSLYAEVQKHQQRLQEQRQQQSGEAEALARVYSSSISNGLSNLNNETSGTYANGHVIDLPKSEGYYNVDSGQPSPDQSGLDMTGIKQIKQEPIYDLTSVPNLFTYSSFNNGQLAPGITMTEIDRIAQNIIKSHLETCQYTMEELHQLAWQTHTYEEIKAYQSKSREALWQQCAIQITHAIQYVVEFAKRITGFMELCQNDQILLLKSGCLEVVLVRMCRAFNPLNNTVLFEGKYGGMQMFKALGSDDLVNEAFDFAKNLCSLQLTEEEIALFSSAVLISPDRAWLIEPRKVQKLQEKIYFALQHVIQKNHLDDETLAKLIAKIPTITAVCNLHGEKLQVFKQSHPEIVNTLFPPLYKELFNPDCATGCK

CCCCCCCCCc1ccc(O)cc1
active: [4] 14.3 µM | [5] 17.3 µM | [6] 14.6 µM | [7] 12.3 µM | [8] 14.1 µM | [9] 15.5 µM | [10] 16.4 µM | [12] 15.5 µM | [13] 16.7 µM | [14] 12.5 µM | [15] 14.9 µM | [16] 15.1 µM
inactive: [1] | [2] | [3] | [11] | [17]

Cc1cc2c3c(c1)C(c1ccccc1)=N[C@@H](NC(=O)c1ccncc1)C(=O)N3CC2
not listed: [3] | [17] | [20]
inactive: all other assays above

Sc1ccccc1
not listed: [1] | [2] | [17] | [19]
inactive: all other assays above

Cc1cc(O)ccc1Cl
not listed: [1] | [17] | [19]
inactive: all other assays above

C=CC(N)=O
active: [2] 157 µM | [20] 15.8 µM
not listed: [3] | [18]
inactive: all other assays above

O=C(O)C(F)(F)C(F)(F)C(F)(F)C(F)(F)C(F)(F)C(F)(F)C(F)(F)C(F)(F)C(F)(F)F
active: [20] 18.1 µM and 13.4 µM and 13.2 µM | [4] 53.8 µM and 54.9 µM | [5] 18.5 µM and 11.9 µM and 13.4 µM | [6] 32.5 µM and 54.6 µM and 52.9 µM | [7] 48.2 µM and 53.7 µM | [8] 33.2 µM and 53.3 µM and 56.7 µM | [9] 53.6 µM and 47 µM | [10] 58.5 µM and 52.5 µM | [12] 31.3 µM and 53 µM and 51.6 µM | [13] 32.4 µM | [14] 50.1 µM and 49.5 µM | [15] 36.5 µM and 52.1 µM and 55 µM | [16] 29.6 µM and 12.6 µM and 15.8 µM
inactive: [1] | [18] | [2] | [3] | [4] | [7] | [9] | [10] | [13] | [19] | [14]
